Test results from PubChem BioAssay (NCATS).
Results filed as inconclusive are left out. Activity calls are given as the source filed them. Unless noted, calls follow the shape of the dose curve; as a rule, active = well fitted curve in the direction sought with a large enough effect; inconclusive = small, poorly fitted or top-dose-only effect, or another doubt; inactive = no such curve, though single readings can be large; an effect the other way counts as inactive or inconclusive.

Columns and labels:
[1] = KB-3-1 P-gp reporter qHTS against the NCATS DSHEA and TCM libraries (AID 1919975); also: 0% is about no effect
Procedure, shortened: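 Parental KB-3-1 cells, 500 cells/well, in DMEM with 10% FBS, exposed 72 h at 37 C to compounds in concentration-response. Viability read by CellTiter-Glo luminescence after 30 min at room temperature.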

[2] = qHTS Counterscreen for compound interference against the NCATS DSHEA and TCM libraries (AID 1919978); conditions: firefly luciferase detection reagent interference, luminescence;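 also: compounds preincubated with 1 µM D-luciferin or buffer before detection reagent; % of control where 0% means no effect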
Procedure, shortened: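 Firefly luciferase detection reagent was added after compounds (19.5 nM–39.8 uM final) had been incubated 15 min at room temperature with 1 uM D-luciferin or with 100 mM phosphate buffer alone. Luminescence was read after 30 min at room temperature.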

[3] = Dual reporter qHTS for agonist of Pregnane X Receptor (hPXR) against the NCATS DSHEA and TCM libraries: Fluorescence readout (AID 1920058); also: 0% is about no effect
Procedure, shortened: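 Fluorescence read-out for cell viability: CellTiter-Fluor, 1 h at 37 °C, Ex/Em 405/540 nm. This followed ~24 h treatment of hPXR-Luc HepG2 cells with substances in agonist mode.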

[4] = target: Nuclear receptor subfamily 1 group I member 2 (Homo sapiens) (UniProt O75469); assay: Dual reporter qHTS for agonist of Pregnane X Receptor (hPXR) against the NCATS DSHEA and TCM libraries: Luminescence readout (AID 1920059); also: 0% is about no effect
Procedure, shortened: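 Luminescent PXR reporter read (ONE-Glo) after a CellTiter-Fluor viability read, following 24 h, 37C treatment of HepG2 cells stably carrying hPXR-Luc.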

[5] = Dual reporter qHTS for antagonist of Pregnane X Receptor (hPXR) against the NCATS DSHEA and TCM libraries: Fluorescence Readout (AID 1920061); also: 0% is about no effect
Procedure, shortened: (§1)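 In antagonist mode, 2 uM rifampicin was added to hPXR-Luc HepG2 cells alongside test substances, incubated 24 h at 37 C; luminescence gave reporter activity, and CellTiter-Fluor fluorescence (405/540 nm) gave viability.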

[6] = qHTS profiling for inhibitors of Plasmodium falciparum proliferation (AID 504749); also: nearly all actives have a fitted effect of over 60% in size; also: potency is read from the fitted curve at half-maximal effect;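 as to activity, negative = inhibition: 0% = DMSO vehicle and full inhibition = artemisinin control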; conditions: P. falciparum in erythrocytes, SYBR Green DNA, 72 h
Procedure, shortened: (§2)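 In a 72 h erythrocytic culture (37 C, humidified, 5% CO2) at 2.5% hematocrit and 0.3% starting parasitemia, compounds were tested; SYBR Green I in detergent lysis buffer stained parasite DNA overnight.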

3D7 = assay: as above; conditions: P. falciparum in erythrocytes, SYBR Green DNA, 72 h; series mostly up to 28.7 µM
Procedure, shortened: as §2

7G8 = assay: as above; conditions: P. falciparum in erythrocytes, SYBR Green DNA, 72 h; series mostly up to 28.7 µM
Procedure, shortened: as §2

AA1029 = assay: as above; conditions: P. falciparum in erythrocytes, SYBR Green DNA, 72 h; series mostly up to 28.7 µM
Procedure, shortened: as §2

AS120 = assay: as above; conditions: P. falciparum in erythrocytes, SYBR Green DNA, 72 h; series mostly up to 28.7 µM
Procedure, shortened: as §2

ATS189 = assay: as above; conditions: P. falciparum in erythrocytes, SYBR Green DNA, 72 h; series mostly up to 28.7 µM
Procedure, shortened: as §2

ATS95 = assay: as above; conditions: P. falciparum in erythrocytes, SYBR Green DNA, 72 h; series mostly up to 28.7 µM
Procedure, shortened: as §2

C2A = assay: as above; conditions: P. falciparum in erythrocytes, SYBR Green DNA, 72 h; series mostly up to 28.7 µM
Procedure, shortened: as §2

CP185 = assay: as above; conditions: P. falciparum in erythrocytes, SYBR Green DNA, 72 h; series mostly up to 28.7 µM
Procedure, shortened: as §2

CP191 = assay: as above; conditions: P. falciparum in erythrocytes, SYBR Green DNA, 72 h; series mostly up to 28.7 µM
Procedure, shortened: as §2

CP192 = assay: as above; conditions: P. falciparum in erythrocytes, SYBR Green DNA, 72 h; series mostly up to 28.7 µM
Procedure, shortened: as §2

CP194 = assay: as above; conditions: P. falciparum in erythrocytes, SYBR Green DNA, 72 h; series mostly up to 28.7 µM
Procedure, shortened: as §2

[7] = qHTS drug screen for cell cycle checkpoint inhibitors in PARPi-resistant BRCA-mutant ovarian cancer cell lines. (AID 1963452; calls by dose curve; also: potency is read from the fitted curve at half-maximal effect); conditions: PEO1/OlaR viability, CellTiter-Glo luminescence, 96 h; for Z-AUC: stronger effect = lower value
Procedure, shortened: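 PEO1, PEO4 and PEO1/OlaR ovarian cancer cells, 600 per well, exposed 96 h at 37C to a dilution series. Viability read by CellTiter-Glo luminescence, normalized to DMSO and empty wells; activity summarized as Z-AUC.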

[8] = target: Nuclear receptor subfamily 1 group I member 2 (Homo sapiens) (UniProt O75469); assay: Dual reporter qHTS for antagonist of Pregnane X Receptor (hPXR) against the NCATS DSHEA and TCM libraries: Luminescence Readout (AID 1920060);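 also: HepG2 cells carrying hPXR luciferase reporter stimulated with rifampicin at 2 µM; 0% is about no effect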
Procedure, shortened: as §1

[9] = at 28.7 µM (top of the series), parasite line A
[10] = at 28.7 µM (top of the series), parasite line B
[11] = measured here: PEO1 parental Z-AUC
[12] = at 12.8 µM (top of the series), parasite line A
[13] = at 12.8 µM (top of the series), parasite line B

Nuclear receptor subfamily 1 group I member 2 (Homo sapiens), sequence (O75469 whole entry, looked up): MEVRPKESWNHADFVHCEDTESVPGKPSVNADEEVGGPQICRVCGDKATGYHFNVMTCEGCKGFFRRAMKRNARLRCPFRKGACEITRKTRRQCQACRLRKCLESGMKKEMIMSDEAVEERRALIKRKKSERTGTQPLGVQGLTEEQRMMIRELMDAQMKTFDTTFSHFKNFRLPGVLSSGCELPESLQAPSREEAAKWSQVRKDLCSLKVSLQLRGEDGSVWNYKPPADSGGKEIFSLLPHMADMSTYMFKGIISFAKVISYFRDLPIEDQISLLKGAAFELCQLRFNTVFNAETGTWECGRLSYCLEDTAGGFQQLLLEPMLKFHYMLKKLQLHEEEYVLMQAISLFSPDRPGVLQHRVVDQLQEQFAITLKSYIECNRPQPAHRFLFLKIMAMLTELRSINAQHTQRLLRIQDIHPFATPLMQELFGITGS

Nc1ccc(C(=O)O)cc1
inactive: outcome [1] | max response [2] -2.08% | outcome [3] | outcome [4] | outcome [5] | activity, negative = inhibition [6, 9] -7.02% | activity, negative = inhibition [6, 10] 4.76% | Potency (3D7) | Potency (7G8) | Potency (AA1029) | Potency (AS120) | Potency (ATS189) | Potency (ATS95) | Potency (C2A) | Potency (CP185) | Potency (CP191) | Potency (CP192) | Potency (CP194)

COc1cc(-c2ccc(=O)[nH]n2)ccc1OC(F)F
inactive: Potency (3D7) | Potency (7G8) | Potency (ATS189) | Potency (C2A)
active: Potency ([6]; parasite line A) 11.2 µM | Potency ([6]; parasite line B) 0.891 µM | Potency (AA1029) 0.178 µM | Potency (AS120) 0.891 µM | Potency (ATS95) 0.251 µM

Nc1ccn([C@@H]2O[C@H](CO)[C@@H](O)C2(F)F)c(=O)n1
-1.86: Z-AUC ([7]; measured here: PEO4 Z-AUC)
-3.27: Z-AUC [7, 11]
active: Potency [7] 0.0078 µM

Nc1nc2ncc(CNc3ccc(C(=O)N[C@@H](CCC(=O)O)C(=O)O)cc3)nc2c(=O)[nH]1
inactive: outcome [1] | max response [2] -4.69% | outcome [3] | outcome [4] | outcome [5]

O=c1[nH]c(=O)n([C@H]2C[C@H](O)[C@@H](CO)O2)cc1C(F)(F)F
inactive: Z-AUC [7] -0.642
-0.403: Z-AUC ([7]; measured here: PEO4 Z-AUC)
-0.928: Z-AUC [7, 11]

C[C@]12CC[C@@H]3c4ccc(O)cc4CC[C@H]3[C@@H]1C[C@@H](O)[C@@H]2O
0.00281: Z-AUC [7, 11]
inactive: Z-AUC [7] -0.032
0.225: Z-AUC ([7]; measured here: PEO4 Z-AUC)

C=CCc1ccc(O)c(OC)c1
inactive: outcome [1] | max response [2] -2.5% | outcome [3] | outcome [4] | outcome [8] | outcome [5] | activity, negative = inhibition [6, 9] 9.84% | activity, negative = inhibition [6, 10] 1.91% | Potency (3D7) | Potency (7G8) | Potency (AA1029) | Potency (AS120) | Potency (ATS189) | Potency (ATS95) | Potency (C2A) | Potency (CP185) | Potency (CP191) | Potency (CP192) | Potency (CP194)

CCOC(=O)c1cccc(N)c1
inactive: activity, negative = inhibition [6, 9] 6.66% | activity, negative = inhibition [6, 10] 6.86% | Potency (3D7) | Potency (7G8) | Potency (AA1029) | Potency (AS120) | Potency (ATS189) | Potency (ATS95) | Potency (C2A) | Potency (CP185) | Potency (CP191)

CC(=O)N(O)CCCCCNC(=O)CCC(=O)N(O)CCCCCNC(=O)CCC(=O)N(O)CCCCCN
-0.402: Z-AUC [7, 11]
-0.683: Z-AUC ([7]; measured here: PEO4 Z-AUC)
inactive: Z-AUC [7] -0.069 | activity, negative = inhibition [6, 12] 5.32% | activity, negative = inhibition [6, 13] 1.3% | Potency (3D7) | Potency (7G8) | Potency (AA1029) | Potency (AS120) | Potency (ATS189) | Potency (ATS95) | Potency (C2A) | Potency (CP185) | Potency (CP191) | Potency (CP192) | Potency (CP194)

Cc1cc(N)c2cc(NC(=O)Nc3ccc4nc(C)cc(N)c4c3)ccc2n1
active: Potency ([6]; parasite line A) 8.91 µM | Potency ([6]; parasite line B) 11.2 µM | Potency (3D7) 7.08 µM | Potency (7G8) 2.24 µM | Potency (AA1029) 14.1 µM | Potency (AS120) 12.6 µM | Potency (ATS189) 5.62 µM | Potency (ATS95) 11.2 µM | Potency (C2A) 10 µM | Potency (CP185) 11.2 µM | Potency (CP191) 0.631 µM | Potency (CP192) 3.79 µM

CC(C)n1nc(-c2cc3cc(O)ccc3[nH]2)c2c(N)ncnc21
-1.29: Z-AUC [7, 11]
-1.52: Z-AUC ([7]; measured here: PEO4 Z-AUC)
inactive: Z-AUC [7] -1.59

CC[C@H](C)C(=O)O[C@H]1CCC=C2C=C[C@H](C)[C@H](CC[C@@H]3C[C@@H](O)CC(=O)O3)[C@H]21
1.13: Z-AUC [7, 11]
1.15: Z-AUC ([7]; measured here: PEO4 Z-AUC)
inactive: Z-AUC [7] 1.25

O=c1ccc2ccccc2o1
inactive: outcome [1] | max response [2] 0.354% | outcome [3] | outcome [4] | outcome [8] | outcome [5] | activity, negative = inhibition [6, 9] 10.1% | activity, negative = inhibition [6, 10] 1.35% | Potency (3D7) | Potency (7G8) | Potency (AA1029) | Potency (AS120) | Potency (ATS189) | Potency (ATS95) | Potency (C2A) | Potency (CP185) | Potency (CP191) | Potency (CP192) | Potency (CP194)

C[C@]12C=CC(=O)C=C1CC[C@@H]1[C@@H]2[C@@H](O)C[C@@]2(C)[C@H]1CC[C@]2(O)C(=O)CO
inactive: Z-AUC [7] -0.821
0.0884: Z-AUC [7, 11]
-0.444: Z-AUC ([7]; measured here: PEO4 Z-AUC)

CC(C)(C)CC(C)(C)c1ccc(O)c(Cc2ccc(Cl)cc2Cl)c1
active: Potency ([6]; parasite line A) 2 µM | Potency ([6]; parasite line B) 0.562 µM | Potency (3D7) 2.24 µM | Potency (7G8) 0.447 µM | Potency (AA1029) 0.891 µM | Potency (AS120) 0.501 µM | Potency (ATS189) 0.794 µM | Potency (ATS95) 2 µM | Potency (C2A) 2.82 µM | Potency (CP185) 3.16 µM | Potency (CP191) 1 µM | Potency (CP192) 3.79 µM

CC(=O)OCC(=O)[C@@]12N=C(C)O[C@@H]1C[C@H]1[C@@H]3CCC4=CC(=O)C=C[C@]4(C)[C@H]3[C@@H](O)C[C@@]12C
0.153: Z-AUC ([7]; measured here: PEO4 Z-AUC)
1.08: Z-AUC [7, 11]
inactive: Z-AUC [7] 0.653

CC(=O)O[C@]1(C(C)=O)CC[C@H]2[C@@H]3C[C@H](C)C4=CC(=O)CC[C@]4(C)[C@H]3CC[C@@]21C
inactive: Z-AUC [7] -1.26
-0.257: Z-AUC [7, 11]
0.0735: Z-AUC ([7]; measured here: PEO4 Z-AUC)

CC(Cc1cccc(C(F)(F)F)c1)NCCOC(=O)c1ccccc1 (stereo not given)
inactive: activity, negative = inhibition [6, 9] 15.8% | activity, negative = inhibition [6, 10] 6.99% | Potency (3D7) | Potency (AA1029) | Potency (AS120) | Potency (ATS189) | Potency (ATS95) | Potency (C2A) | Potency (CP185) | Potency (CP191) | Potency (CP192)
active: Potency (7G8) 8.91 µM

COc1cccc2c1C(=O)c1c(O)c3c(c(O)c1C2=O)C[C@@](O)(C(=O)CO)C[C@@H]3O[C@H]1C[C@H](N)[C@H](O)[C@H](C)O1
inactive: Z-AUC [7] -0.906
-0.971: Z-AUC [7, 11]
-0.369: Z-AUC ([7]; measured here: PEO4 Z-AUC)

CC/C(=C(/CC)c1ccc(O)cc1)c1ccc(O)cc1
0.271: Z-AUC ([7]; measured here: PEO4 Z-AUC)
-0.188: Z-AUC [7, 11]
inactive: Z-AUC [7] -0.318 | activity, negative = inhibition [6, 10] -19.4% | Potency (3D7) | Potency (AA1029) | Potency (AS120) | Potency (ATS95) | Potency (C2A) | Potency (CP185) | Potency (CP192) | Potency (CP194)

CCN(CC)C(=O)N1CCN(C)CC1
inactive: activity, negative = inhibition [6, 12] 5.24% | activity, negative = inhibition [6, 13] 18.6% | Potency (3D7) | Potency (7G8) | Potency (AA1029) | Potency (AS120) | Potency (ATS189) | Potency (ATS95) | Potency (C2A) | Potency (CP185) | Potency (CP191) | Potency (CP192) | Potency (CP194)
